# From ChEMBL document CHEMBL3988442, “University of Dundee, Small-Polar-MMV Screening Library” (2021)
# Biological target: T1, Tyrosyl-tRNA synthetase, putative (Trypanosoma cruzi (strain CL Brener)) (UniProt Q4DSP6)
# T1 sequence (whole entry): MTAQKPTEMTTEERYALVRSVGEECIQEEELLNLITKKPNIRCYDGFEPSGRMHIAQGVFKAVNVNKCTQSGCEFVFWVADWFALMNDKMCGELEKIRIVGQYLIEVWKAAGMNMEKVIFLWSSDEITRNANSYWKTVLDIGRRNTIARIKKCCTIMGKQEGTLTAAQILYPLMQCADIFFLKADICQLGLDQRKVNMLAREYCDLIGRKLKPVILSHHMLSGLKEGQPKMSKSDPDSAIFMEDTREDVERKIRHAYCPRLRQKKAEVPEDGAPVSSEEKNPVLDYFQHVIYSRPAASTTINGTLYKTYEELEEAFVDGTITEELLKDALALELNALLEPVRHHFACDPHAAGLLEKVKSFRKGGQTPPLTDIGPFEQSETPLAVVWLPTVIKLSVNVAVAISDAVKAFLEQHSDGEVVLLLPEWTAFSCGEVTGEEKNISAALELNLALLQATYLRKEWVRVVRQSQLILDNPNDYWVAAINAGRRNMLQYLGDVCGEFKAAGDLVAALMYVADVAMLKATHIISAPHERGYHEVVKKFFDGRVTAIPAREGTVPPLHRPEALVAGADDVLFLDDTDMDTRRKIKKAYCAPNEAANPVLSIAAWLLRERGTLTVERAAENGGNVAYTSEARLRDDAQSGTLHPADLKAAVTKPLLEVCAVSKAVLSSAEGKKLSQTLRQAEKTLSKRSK
# Assay: Trypanosoma cruzi tyrosyl tRNA synthetase (TcYRS) _High Tyrosine SOP; also: in the data most compounds retested in dose-response had high values
# Format: functional
# Parameters: scale not given: direction of the effect not stated beside the values
# Settings: 30 µM
row,SMILES,Percent Effect [%]
1,CCn1cc(Br)c(C(=O)NCc2cccnc2)n1,7.53
2,CCNC(=O)N1CCCCC1CCO (stereo not given),0.529
3,Cc1ccc(CN2Cc3c(C(=O)N(C)C)nn(C)c3C2)s1,3.12
4,COc1ccc(-n2ccc(C(=O)N3CCC(C(N)=O)C3)n2)cc1 (stereo not given),2.97
5,CC(C)(C)C(=O)NCCC(=O)NC(C)(C)c1ccc2c(c1)OCCO2,2.15
6,Cn1ncc2c(NCCOc3ccc(F)cc3)nc(C3CCCC3)nc21,5.38
7,O=C(CCc1ccsc1)NCC1CCN(c2ccccc2)C1 (stereo not given),6.32
8,CC(NC(=O)COc1nc(C(C)(C)C)no1)c1ccco1 (stereo not given),4.76
9,CCOCCN1CCN(Cc2nnc(C3CC3)o2)CC1CC (stereo not given),2.15
10,Cc1nccc(CNC(=O)NCCOc2ccc(F)c(F)c2)n1,4.76
11,COC[C@]12COC[C@H]1CN(Cc1cc(OC)cc(OC)c1)C2,1.08
12,CN(C)CC(=O)N1CCC2(CC1)CN(c1ccsc1)C(=O)CO2,0
13,COc1ccc(-c2nnc(SC(C)C(=O)NC3CC3)[nH]2)c(OC)c1 (stereo not given),6.38
14,Cc1cc(NC(=O)CCN2CCCC2Cn2cncn2)no1 (stereo not given),4.17
15,CCN(CC)c1ccc(C(=O)NCc2cccnc2-n2cncn2)cn1,2.15
16,O=C(c1ccco1)N1CCOCC2(C1)CN(c1ccccc1)C(=O)CO2 (stereo not given),2.08
17,O=C(Cc1ccc2c(c1)CCO2)N1CCCCC1Cn1cccn1 (stereo not given),5.32
18,CCCc1cc(=O)[nH]c2nnc(SCC(=O)NCc3ccc(C)cc3)n12,6.45
19,CCc1cnc(CN(C(C)=O)C2CCN(CCc3cnn(C)c3)C2)o1 (stereo not given),7.39
20,Cc1nc(C)n(CC2CCCN(CCc3ccncc3)C2)n1 (stereo not given),7.53

row,SMILES,Percent Effect [%]
1,CCS(=O)(=O)N(C)C(=O)c1cc(C)n(-c2cccc(OC)c2)c1C,4.43
2,CCN(Cc1cccc(Cl)c1)Cc1nc2c(cnn2C)c(=O)[nH]1,3.81
3,Cc1cc(-c2cnn(CCNC(=O)C3CCCO3)c2C2CC2)on1 (stereo not given),2.15
4,COc1ccc(NC(=O)N2CCCC2c2ccco2)cc1OC (stereo not given),-5.29
5,Cn1cnc2c1C(COCC1CCOCC1)CN(C1CCOCC1)C2 (stereo not given),5.32
6,CCC(C)NC(=O)Cc1c(C)nc2c(c1C)c(=O)[nH]n2C (stereo not given),2.15
7,CN(C)C(=O)CN1C[C@@H]2CC[C@H](C1)N(Cc1cccc(Cl)c1Cl)C2,10.4
8,Cn1ccc(CN2CCC(COC3CCCC3)CC2)cc1=O,-10.4
9,Cn1cc(CCNC(=O)CCc2ccc3c(c2)OCO3)cn1,1.98
10,Cc1cc(C(=O)N2CC[C@H](OCC3CC3)[C@@H]2Cc2cccnc2)no1,-1.04
11,O=C(c1ccc(=O)[nH]n1)N1CC(c2nc(Cc3ccccc3)no2)C1,6.45
12,Cc1cnn(CC2CCCCN2C(=O)c2ccc3nnc(C)n3c2)c1 (stereo not given),5.71
13,CN(Cc1ccco1)C(=O)[C@H]1CSCN1C(=O)OC(C)(C)C,4.43
14,c1csc(-c2nc(CNC3CCc4ncnn4C3)co2)c1 (stereo not given),2.91
15,Cn1cc(CCNC(=O)NCc2nnc3n2CCC3)cn1,1.48
16,Cc1nn(C)c(N(C)C)c1CNCc1cccnc1-n1cncn1,7.29
17,Cn1ncc2c(=O)[nH]c(CN3CCCC3Cc3ccccc3)nc21 (stereo not given),8.37
18,COc1ccccc1CC1CCCN(CC(N)=O)C1 (stereo not given),2.86
19,Cc1noc(C(C)C)c1C(=O)NCc1cc(F)cc(F)c1,3.88
20,Cc1nc(CN(Cc2ccccc2)C2CCS(=O)(=O)C2)oc1C (stereo not given),7.39

# Biological target: T1, Tyrosyl-tRNA synthetase, putative (Trypanosoma cruzi (strain CL Brener))
# Assay: Trypanosoma cruzi tyrosyl tRNA synthetase (TcYRS) SOP
# Format: functional
# Parameters: scale not given: direction of the effect not stated beside the values
# Settings: 30 µM
row,SMILES,Percent Effect [%]
1,CCn1cc(Br)c(C(=O)NCc2cccnc2)n1,16.1
2,CCNC(=O)N1CCCCC1CCO (stereo not given),7.32
3,Cc1ccc(CN2Cc3c(C(=O)N(C)C)nn(C)c3C2)s1,11.1
4,COc1ccc(-n2ccc(C(=O)N3CCC(C(N)=O)C3)n2)cc1 (stereo not given),3.66
5,CC(C)(C)C(=O)NCCC(=O)NC(C)(C)c1ccc2c(c1)OCCO2,5
6,Cn1ncc2c(NCCOc3ccc(F)cc3)nc(C3CCCC3)nc21,10
7,O=C(CCc1ccsc1)NCC1CCN(c2ccccc2)C1 (stereo not given),7.69
8,CC(NC(=O)COc1nc(C(C)(C)C)no1)c1ccco1 (stereo not given),9.76
9,CCOCCN1CCN(Cc2nnc(C3CC3)o2)CC1CC (stereo not given),7.5
10,Cc1nccc(CNC(=O)NCCOc2ccc(F)c(F)c2)n1,9.76
11,COC[C@]12COC[C@H]1CN(Cc1cc(OC)cc(OC)c1)C2,7.69
12,CN(C)CC(=O)N1CCC2(CC1)CN(c1ccsc1)C(=O)CO2,-3.85
13,COc1ccc(-c2nnc(SC(C)C(=O)NC3CC3)[nH]2)c(OC)c1 (stereo not given),18.2
14,Cc1cc(NC(=O)CCN2CCCC2Cn2cncn2)no1 (stereo not given),10.1
15,CCN(CC)c1ccc(C(=O)NCc2cccnc2-n2cncn2)cn1,11.1
16,O=C(c1ccco1)N1CCOCC2(C1)CN(c1ccccc1)C(=O)CO2 (stereo not given),-2.5
17,O=C(Cc1ccc2c(c1)CCO2)N1CCCCC1Cn1cccn1 (stereo not given),7.79
18,CCCc1cc(=O)[nH]c2nnc(SCC(=O)NCc3ccc(C)cc3)n12,17.5
19,CCc1cnc(CN(C(C)=O)C2CCN(CCc3cnn(C)c3)C2)o1 (stereo not given),18.5
20,Cc1nc(C)n(CC2CCCN(CCc3ccncc3)C2)n1 (stereo not given),17.5

row,SMILES,Percent Effect [%]
1,CCS(=O)(=O)N(C)C(=O)c1cc(C)n(-c2cccc(OC)c2)c1C,21.5
2,CCN(Cc1cccc(Cl)c1)Cc1nc2c(cnn2C)c(=O)[nH]1,18.8
3,Cc1cc(-c2cnn(CCNC(=O)C3CCCO3)c2C2CC2)on1 (stereo not given),11.7
4,COc1ccc(NC(=O)N2CCCC2c2ccco2)cc1OC (stereo not given),14.1
5,Cn1cnc2c1C(COCC1CCOCC1)CN(C1CCOCC1)C2 (stereo not given),11.5
6,CCC(C)NC(=O)Cc1c(C)nc2c(c1C)c(=O)[nH]n2C (stereo not given),16.1
7,CN(C)C(=O)CN1C[C@@H]2CC[C@H](C1)N(Cc1cccc(Cl)c1Cl)C2,25.9
8,Cn1ccc(CN2CCC(COC3CCCC3)CC2)cc1=O,17.7
9,Cn1cc(CCNC(=O)CCc2ccc3c(c2)OCO3)cn1,13.4
10,Cc1cc(C(=O)N2CC[C@H](OCC3CC3)[C@@H]2Cc2cccnc2)no1,-2.5
11,O=C(c1ccc(=O)[nH]n1)N1CC(c2nc(Cc3ccccc3)no2)C1,20
12,Cc1cnn(CC2CCCCN2C(=O)c2ccc3nnc(C)n3c2)c1 (stereo not given),18.8
13,CN(Cc1ccco1)C(=O)[C@H]1CSCN1C(=O)OC(C)(C)C,13.6
14,c1csc(-c2nc(CNC3CCc4ncnn4C3)co2)c1 (stereo not given),9.76
15,Cn1cc(CCNC(=O)NCc2nnc3n2CCC3)cn1,16.5
16,Cc1nn(C)c(N(C)C)c1CNCc1cccnc1-n1cncn1,12.7
17,Cn1ncc2c(=O)[nH]c(CN3CCCC3Cc3ccccc3)nc21 (stereo not given),18.5
18,COc1ccccc1CC1CCCN(CC(N)=O)C1 (stereo not given),9.41
19,Cc1noc(C(C)C)c1C(=O)NCc1cc(F)cc(F)c1,14.6
20,Cc1nc(CN(Cc2ccccc2)C2CCS(=O)(=O)C2)oc1C (stereo not given),23.5
